{
  "source": "ChEMBL document CHEMBL4513216",
  "about": "“Probing the Open Global Health Chemical Diversity Library for Multistage-Active Starting Points for Next-Generation Antimalarials” (ACS Infect Dis, 2020)",
  "note": "Out of some 65,000 compounds screened, about 2,100 (3.2%) showed an effect of 50% or more. The median lay at about -52%. Shown is part of a subset that was picked to be rich in strong results.",
  "data": [
    {"tested_on": "Plasmodium falciparum", "test": "Screen against P. falciparum Asexual Blood Stage (ABS), at 5uM", "assay_type": "functional, Dd2", "conditions": "tested at 5 uM", "units": {"INHIBITION": "%"}, "values": [
      {"compound": "CC(C)OCc1ncn2c1CN(Cc1ccoc1)CCC2", "INHIBITION": -4.62},
      {"compound": "c1cnc(N2CC3(CCN(CC4CCOC4)CC3)c3ccccc32)nc1", "note": "(configuration not stated)", "INHIBITION": -5.4},
      {"compound": "c1nc2n(c1CN1CCCC1)CCN(C1CCOCC1)CC2", "INHIBITION": -7.43},
      {"compound": "Cc1cc(C)c(N(CC(O)CNCc2ccco2)S(C)(=O)=O)c(C)c1", "note": "(configuration not stated)", "INHIBITION": 60.7},
      {"compound": "Cc1nc(-c2ccccc2)cc(C2CCNCC2)n1", "INHIBITION": 57.8},
      {"compound": "OC1CCN(Cc2c(C3CCCNC3)[nH]c3ncccc23)CC1", "note": "(configuration not stated)", "INHIBITION": -65.3},
      {"compound": "COc1ccc(CNCc2c(C(C)C)nn(C)c2OC)cn1", "INHIBITION": 60.8},
      {"compound": "Cc1cc(=O)n2nc(Oc3cccc(I)c3)sc2n1", "INHIBITION": 56.4},
      {"compound": "c1cnn(Cc2cnc3n2CCN(CC2CCCCC2)C3)c1", "INHIBITION": 4.97},
      {"compound": "Cc1ccc2nc(C3CCCN3Cc3nnc(C)s3)[nH]c2c1", "note": "(configuration not stated)", "INHIBITION": -102},
      {"compound": "Cc1nnc(N2CC[C@H](OCC3CC3)[C@@H](Cc3ccccc3)C2)s1", "INHIBITION": -3.27},
      {"compound": "CCc1nc(C)c(C(=O)NCCNC(=O)c2cccs2)s1", "INHIBITION": -96.9},
      {"compound": "CCN1CCCC(O)(CN(C)Cc2ccccc2F)C1", "note": "(configuration not stated)", "INHIBITION": 57.5},
      {"compound": "CCS(=O)(=O)N1CCc2ccc(NC(=O)Nc3cccc(F)c3)cc21", "INHIBITION": -51.9},
      {"compound": "Cc1cc(C(F)(F)F)nc(CNC(=O)CCn2cccn2)n1", "INHIBITION": -223},
      {"compound": "COC(=O)c1ccc(S(=O)(=O)NCc2cccnc2N(C)C)cc1", "INHIBITION": -8.55},
      {"compound": "O=C(NC1CCCN(CCCc2ccccc2)C1)c1ccncc1", "note": "(configuration not stated)", "INHIBITION": -29.1},
      {"compound": "CN(C)c1cc(C(=O)N2CCCC2)ccn1", "INHIBITION": 55.6},
      {"compound": "CSc1ccc(CN2CCCC3(CNC(=O)c4ccccc4O3)C2)cc1", "note": "(configuration not stated)", "INHIBITION": -85.7},
      {"compound": "CCN1CC(C)(C)CN(C(=O)CCc2ccccc2)CC1=O", "INHIBITION": -37},
      {"compound": "C=C(C)CNC1CCCN(Cc2noc(C3CC3)n2)C1", "note": "(configuration not stated)", "INHIBITION": 32.4},
      {"compound": "CC(C)CNC(=O)c1c(-n2cnnn2)sc2c1CCCC2", "INHIBITION": -47.3},
      {"compound": "Cc1ccc(CN2CCN(c3cncc(N(C)C)n3)CC2=O)cc1C", "INHIBITION": -30},
      {"compound": "CSCC(=O)N(C)Cc1noc(-c2ccccc2)n1", "INHIBITION": -229},
      {"compound": "O=C(O)CC(CC(=O)NCCc1ccsc1)c1cccs1", "note": "(configuration not stated)", "INHIBITION": -112},
      {"compound": "O=C(Nc1nccs1)NC1CCN(Cc2ccccn2)CC1", "INHIBITION": 63.7},
      {"compound": "COc1ccccc1OCCNCc1c(C)nn(C)c1N(C)C", "INHIBITION": 60},
      {"compound": "Cc1noc([C@@H]2CCO[C@@H]3CCN(Cc4ccc(C)s4)C[C@@H]32)n1", "INHIBITION": 10.3},
      {"compound": "CCN(CC)Cc1cn2c(n1)CN(C1CCOC1)CC2", "note": "(configuration not stated)", "INHIBITION": -107},
      {"compound": "COc1cc2c(cc1CN1C[C@@H](CN3CCOCC3)[C@@H](CO)C1)CCC2", "INHIBITION": 21.7},
      {"compound": "CC(=O)NCC(=O)N1CCn2cc(CN3CCCCC3)nc2C1", "INHIBITION": -144},
      {"compound": "CN(C)c1nc(N)nc(CN2CCC(c3nc4ccccc4o3)CC2)n1", "INHIBITION": 7.31}
    ]}
  ]
}
